# Measurements reported in PubChem BioAssay (EPA / NIEHS).
# Where “and” joins values, the source holds several entries; their conditions need not be identical. Equal values may be shown once. Some structures have more than one record in an assay (separate samples or runs), and their calls can disagree. Calls of active or inactive are those of the source. How the source made its calls: active means hit-call score of the fitted dose curve at least 0.9, where 1 is the maximum; inactive means score below 0.9.
# Test: APR_HepG2_CellCycleArrest_24hr: Apredica 24-hour HepG2 Assay for Cell Cycle Arrest (AID 2282905);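 further: cell cycle arrest scored as ratio of 2N to 4N nuclear DNA content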
# Details: imaging, actives raise or lower the signal
# How it was run: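 Readout: Hoechst 33342 nuclear DNA content by high-content fluorescent imaging, six images/well, 20x. Human HepG2 liver cells, 24 hr compound exposure, 0.39–200 uM, final DMSO 0.5% v/v. Gain or loss fitted relative to DMSO baseline.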
SMILES,outcome,AC50
OCCOc1ccccc1,inactive,–
CC1(c2ccc(Oc3ccccc3)cc2)OC(=O)N(Nc2ccccc2)C1=O (stereo unspecified),inactive,–
CC(C)(C)C(O)C(Oc1ccc(Cl)cc1)n1cncn1 (stereo unspecified),inactive,97.1 µM (active) and 78.4 µM (active)
O=S1OCC2C(CO1)C1(Cl)C(Cl)=C(Cl)C2(Cl)C1(Cl)Cl (stereo unspecified),inactive,–
CC(C)OC(=O)Nc1cccc(Cl)c1,inactive,–
COP(=S)(OC)Oc1ccc([N+](=O)[O-])cc1,inactive,–
O=C(O)C(F)(F)C(F)(F)C(F)(F)C(F)(F)C(F)(F)C(F)(F)C(F)(F)F,inactive,–
Cc1[nH]c(=O)n(C(C)(C)C)c(=O)c1Cl,inactive,–
O=[N+]([O-])c1c(Cl)c(Cl)c(Cl)c(Cl)c1Cl,inactive,–
CCCN(CCOc1c(Cl)cc(Cl)cc1Cl)C(=O)n1ccnc1,–,101 µM (active)
O=S(=O)(O)C(F)(F)C(F)(F)C(F)(F)C(F)(F)C(F)(F)C(F)(F)C(F)(F)C(F)(F)F,inactive,–
Oc1cc(Cl)ccc1Oc1ccc(Cl)cc1Cl,inactive,9.18 µM (active) and 20.4 µM (active)
CCC(C)(NC(=O)c1cc(Cl)c(C)c(Cl)c1)C(=O)CCl (stereo unspecified),–,12.8 µM (active)
CNC(=O)Oc1ccccc1OC(C)C,inactive,–
CNC(=O)CSP(=S)(OC)OC,inactive,–
O=C1c2ccccc2C(=O)N1SC(Cl)(Cl)Cl,inactive,–
ClC1C(Cl)C(Cl)C(Cl)C(Cl)C1Cl (stereo unspecified),inactive,–
[2H]C1([2H])[n+]2ccccc2-c2cccc[n+]2C1([2H])[2H],inactive,–
COC(=O)c1ccccc1CS(=O)(=O)NC(=O)Nc1nc(OC)cc(OC)n1,inactive,–
